The list is not random: actives were taken first. Their share in the collection is about 13%.
Pf growth 48h – P. falciparum growth inhibition at 48 hours (one generation) | 310,000 tested, 5.9% active | P. falciparum luciferase growth in erythrocytes, 48 h | Potency, µM (doses to about 28.7 µM), usual class: inhibitors | AID 504832
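Parasite viability was followed by luminescence of a genomically integrated firefly luciferase. Cultures held 0.1% parasitemia at 2% hematocrit (final), incubated under 5% CO2 at 37 C.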
HCMV antiviral – blocks human cytomegalovirus replication | HFF cells, HCMV-luciferase reporter, 72 h; active compounds read low | activity change, negative = inhibition, % at 57.5 µM | 410,000 tested, 4.5% active | AID 1259415; in the data active = activity change below about -60%; inconclusive = no clear call, values can overlap the other calls; inactive = above about -39%
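Inhibition of viral replication was scored as loss of reporter luminescence in HFFs infected with HCMV-luciferase (MOI 1 PFU/cell) for 72 h; compounds tested at 2 doses, normalized to buffer and Salinomycin controls.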
HCV inh – blocks hepatitis C virus; Potency, µM (highest dose often 41.8 µM), actives largely listed as inhibitors; Huh7.5.1 HCVcc-Cre infection, luciferase reporter, 44 h; 340,000 tested, 3.4% active
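Compounds are dispensed onto cells plated 4 h earlier at 1,000 per well, with HCVcc-Cre virus (about 0.5 moi) added next. Following 44 h of culture, luminescent signal is measured for 15 sec after 15 min with substrate at room temperature.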
Pf growth 96h – inhibits malaria parasite growth, 96 h; P. falciparum luciferase reporter growth, 96 h; Potency, µM (titrated, usually from 28.7 µM), most hits filed as inhibitors; 320,000 tested, 6.9% active; AID 504834
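Two-generation exposure (96 h) targets delayed-death phenotype. Reporter parasites carrying integrated firefly luciferase, in red cells at 2% hematocrit and 0.05% parasitemia final, kept at 37 C, 5% CO2; luminescence loss indicates inhibition.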
Numbers stand for hits; n = inactive; u = inconclusive; x = no result given. Unless noted, calls follow the shape of the dose curve; as a rule, active = well fitted inhibition curve with a large enough effect; inconclusive = small, poorly fitted or top-dose-only effect, or another doubt; inactive = no such curve, though single readings can be large or run the other way.

SMILES	Pf growth 48h	HCMV antiviral	HCV inh	Pf growth 96h
COc1ccc(CCNC(=S)NCc2ccc(Cl)c(Cl)c2)cc1OC	u	n	n	n
Cc1cc2c(cc1S(=O)(=O)Nc1cccc(C(F)(F)F)c1)OCCN2C	x	n	x	x
Cc1csc2nc(COc3ccc(NC(=O)COc4ccccc4F)cc3)cc(=O)n12	x	n	x	x
Cc1cc(OC(C)C(=O)Nc2ccncc2)ccc1Cl (centres undefined)	u	n	u	9.3µM
Cc1nnc2sc(SCc3ccccc3Cl)nn2c1=O	u	n	n	u
COc1cc(C2C(C(=O)Nc3ccccc3C)=C(C)Nc3ncnn32)ccc1OCC(N)=O (centres undefined)	x	n	x	x
CCN(c1ccccc1)S(=O)(=O)c1ccc(C(=O)NCC(c2ccccc2OC)N2CCCC2)cc1 (centres undefined)	x	n	25µM	x
COc1ccc(CCNC(=O)c2cc3c(=O)n4cccc(C)c4nc3n(Cc3ccco3)c2=N)cc1OC	13µM	n	11µM	1.7µM
CCOc1ccc(NC(=O)c2cc3cc4ccc(OC)cc4nc3o2)cc1	x	n	n	5.2µM
Cc1ccc(N=Cc2c(O)ccc3ccccc23)cc1F	n	n	n	u
COc1ccc(CNC(=O)CN2N=C(c3ccccc3)CCC2=O)c(OC)c1	x	n	x	x
CCOC(=O)N1CCC(NC(=O)c2cnc3n(c2=O)CCS3)CC1	n	-61	n	n
COc1ccccc1C1CC(c2ccccc2)=NN1C(=S)Nc1ccccc1 (centres undefined)	3.3µM	n	u	u
CCn1c(=O)c(CCC(=O)N2CCN(c3ccccn3)CC2)c(C)c2c(C)nn(-c3cccc(C)c3)c21	9.3µM	n	n	u
COC(=O)c1cc(NC(=O)CCc2c(C)nc3nc(C)nn3c2C)cc(C(=O)OC)c1	x	n	x	x
CC(=NNC(=S)N1CC2CCC(CC2)C1)c1nccs1	x	-62.8	u	x
CCOC(=O)c1c(C)[nH]c(C)c1S(=O)(=O)N1CCCC(C(=O)N2CCN(c3cc(C)ccc3C)CC2)C1 (centres undefined)	x	n	x	x
COc1ccccc1N1CCN(S(=O)(=O)c2cc(C)sc2C)CC1	x	n	u	4.65µM
Cc1cccn2c(=O)c3cc(C(=O)NCCc4ccccc4)c(=N)n(Cc4ccco4)c3nc12	1.5µM	u	u	u
CCn1c(SCC(=O)N2CCCc3ccccc32)nnc1-c1c[nH]c2ccccc12	u	n	u	n
CN(C)c1ccc(C(=O)C(=O)N2CCN(c3ccccc3)CC2)cc1	x	n	x	x
COc1ccc(CN2C(=O)C(n3ccc4ccccc43)c3ccccc32)cc1 (centres undefined)	x	n	x	x
COc1ccc(C)cc1NS(=O)(=O)c1ccc2c(c1)[C@H]1C=CC[C@H]1[C@@H](c1cccc(Cl)c1)N2	x	n	x	x
CCCCCCCCNc1ncnc2[nH]ncc12	x	-76	11µM	x
COc1ccc(CNC(=O)CSc2ncc3c(n2)-c2ccc(Cl)cc2N(Cc2ccc(F)cc2)S3(=O)=O)cc1OC	x	n	x	x
SMILES	Pf growth 48h	HCMV antiviral	HCV inh	Pf growth 96h
Cc1nnc2sc(SCC(=O)Nc3nccs3)nn2c1=O	u	n	n	1.7µM
CCOc1ccc(NC(=O)COc2nsnc2N2CCCCC2)cc1	n	n	u	12µM
COc1ccc(CCNC(=O)C2c3ccccc3C(=O)N2Cc2ccccc2)cc1OC (centres undefined)	x	n	x	x
Cc1ccc(-n2nc3c(N4CCC(C(=O)NC5CCCCC5)CC4)nnc(C)c3c2C)cc1	x	n	x	x
Cc1ccccc1OCC(=O)Nc1cc(-c2cccc(Br)c2)nn1-c1ccccc1	x	n	x	x
CCOC(=O)c1c(CSC(=N)N)n(-c2ccc(Br)cc2)c2cc(Br)c(OC(C)=O)cc12	1.85µM	n	u	u
COc1ccc(OC)c(S(=O)(=O)N2CCN(c3ccccc3)CC2)c1	n	n	n	n
CCOc1ccccc1C1C2=C(COC2=O)Nc2cc3c(cc21)OCO3 (centres undefined)	u	-94.3	u	10.4µM
O=C(/C=C/c1ccccc1Cl)NCCc1ccccc1	u	n	n	11.7µM
CCN(CC)c1ccc(C(=O)NC(=S)N2CCN(Cc3ccc4c(c3)OCO4)CC2)cc1	n	n	11µM	n
Cc1ccc(NC(=S)N=Nc2c(O)[nH]c3ccccc23)cc1	5.2µM	u	n	1.9µM
Cc1nnc2sc(SCc3cccc(Cl)c3)nn2c1=O	5.9µM	n	n	2.1µM
O=C1OCC2=C1C(c1ccc(F)cc1)c1cc3c(cc1N2)OCCO3 (centres undefined)	n	-84.6	n	n
CC(=NNC(=S)N1CCCC1)c1ccccn1	x	-99	x	x
CC1CN(C(=O)N2CCC(C(=O)NC3CCCCCC3)CC2)c2cc(Cl)ccc2O1 (centres undefined)	x	n	x	x
COc1cc2c(cc1NC(=O)COC(=O)[C@@H](NC(=O)c1ccccc1)C(C)C)oc1ccccc12	n	n	7.1µM	u
Cc1ccc(C2N3CC4(C)CN2CC(c2ccccc2)(C3)C4=O)cc1 (centres undefined)	x	n	x	x
CN1CCN(CC(=O)N2CCn3c4c(c5cc(C6CCCCC6)ccc53)CCCC42)CC1 (centres undefined)	7.4µM	x	7.9µM	u
COC(=O)C1=C(C)NC2=C(C(=O)CC(C)(C)C2)C1c1ccccn1 (centres undefined)	n	n	n	9.28µM
COc1ccc2cc(C(=O)C3CCCN(Cc4cnc(C)s4)C3)ccc2c1 (centres undefined)	u	-78.4	11.2µM	u
O=C(NCCN1CCN(C(=O)c2ccc(F)cc2)CC1)c1ccc(F)cc1	n	n	n	12µM
CCCCCCN1CCN(c2ccccc2Cl)CC1	n	n	n	u
CCCCc1ccc(S(=O)(=O)NCCc2ccncc2)cc1	n	-63	11µM	x
CC#CC(=O)NCC1(N(C)Cc2ccccc2)Cc2ccccc2C1	n	u	n	7.4µM
CCOC(=O)c1sc2nc(C)c3c(c2c1N)CC(C)(C)OC3	x	n	u	u
SMILES	Pf growth 48h	HCMV antiviral	HCV inh	Pf growth 96h
COc1ccc2c(c1)cc1c(=O)n(CC(=O)NCCc3ccccc3)nc(C)n12	x	n	x	x
CC1CN(C(=O)CCC(=O)NCc2cccs2)c2cc(Cl)ccc2O1 (centres undefined)	x	n	x	x
CCOc1ccc(NC(=O)C2CCC(CNc3c(N4CCC(C)CC4)c(=O)c3=O)CC2)cc1 (centres undefined)	4.1µM	n	n	2.3µM
O=C1[C@@H](Oc2ccccc2)[C@@H](c2ccccc2)N1c1cccnc1	x	n	n	x
COc1ccc(CCNC(=O)CCc2c(C)nc3c(c(C)nn3-c3ccccc3)c2C)c(OC)c1	x	n	x	x
COc1cc2c(cc1NC(=O)COCC(=O)O)oc1ccccc12	n	u	n	n
COc1ccccc1CNC(=O)c1ccc(CNc2c(N3CCCC3)c(=O)c2=O)cc1	u	n	n	4.7µM
CCOC(=O)c1[nH]c(C)c(C(=O)NCCc2ccccc2)c1C	x	n	x	x
O=C(Cn1c(NCCCO)nc2ccccc21)c1ccc(Cl)cc1Cl	1.7µM	n	n	9.3µM
COc1cc(NS(=O)(=O)c2ccc(NC(=S)NC(=O)c3sc4cc(F)ccc4c3Cl)cc2)nc(OC)n1	n	n	n	u
COc1ccc(NC(=O)CN2CCc3ccccc3C2)c(OC)c1	n	n	n	u
CCNc1ccc(S(N)(=O)=O)cc1[N+](=O)[O-]	n	n	n	12µM
Cc1ccc(-n2c(SCc3ccc(C#N)cc3)nnc2-c2ccccn2)cc1	u	n	n	10µM

Source: PubChem
